Experimental data published in PubChem BioAssay (EPA / NIEHS).
Records with an inconclusive call do not appear. The source made the active and inactive calls. How the source made its calls, unless noted: active means hit-call score of the fitted dose curve at least 0.9, where 1 is the maximum; inconclusive means response in the unintended direction; inactive means score below 0.9.

Legend:
[1] = Tanguay_ZF_120hpf_SWIM_legacy: (Legacy) Oregon State University Tanguay Lab 120 Hour Post-fertilization zebrafish Assay for Swim Bladder Malformation (AID 2283654);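 further: swim bladder malformation in each larva scored yes or no under brightfield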
Method in brief: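 Static waterborne exposure of single dechorionated Tropical 5D zebrafish embryos, 6–120 hpf, 28C, 0.64% DMSO final. Read-out: swim bladder malformation, present/absent, relative to DMSO negative control; trimethyltin chloride 5uM served as positive control.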

[2] = Tanguay_ZF_120hpf_TRUN_legacy: (Legacy) Oregon State University Tanguay Lab 120 Hour Post-fertilization zebrafish Assay for Truncated Body (AID 2283655)
Method in brief: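 Binary presence/absence of truncated body is recorded at 120 hpf by brightfield, with non-mortality endpoints skipped after death. Exposure is static from 6 hpf in sealed dark plates at 28C, using dechorionated wild-type zebrafish, 0.64% DMSO.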

[3] = Tanguay_ZF_120hpf_NC_legacy: (Legacy) Oregon State University Tanguay Lab 120 Hour Post-fertilization zebrafish Assay for Notochord and Tail Malformation (AID 2283656)
Method in brief: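 Binary notochord-distortion calls, made by brightfield inspection, form the read-out; activity is fitted in the positive direction against DMSO. Exposure ran statically from 6 to 120 hpf at 28C with 0.64% DMSO.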

[4] = read-out: solute carrier (SLC10A1), SLC10A1 (gene 6554); assay: LTEA_HepaRG_SLC10A1: Life Technologies and Expression Analysis (LTEA) Assay for solute carrier (SLC10A1) using HepaRG (AID 2283657; active means hit-call score of the fitted dose curve at least 0.9, where 1 is the maximum; inactive means score below 0.9); details: mRNA level, 48 h; actives raise or lower the signal
Method in brief: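 Cryopreserved HepaRG cells are thawed, plated and cultured 48 h; medium is then switched to serum-free induction medium and chemicals added (8 points, max 100 uM, 0.5% DMSO). After 48 h, RNA is isolated and SLC10A1 quantified by qRT-PCR.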

[5] = read-out: matrix metalloproteinase-1 (MMP1), MMP1 (gene 4312); assay: LTEA_HepaRG_MMP1: Life Technologies and Expression Analysis (LTEA) Assay for matrix metalloproteinase-1 (MMP1) using HepaRG (AID 2283658; active means hit-call score of the fitted dose curve at least 0.9, where 1 is the maximum; inactive means score below 0.9); details: mRNA level, 48 h; actives raise or lower the signal
Method in brief: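 qRT-PCR (TaqMan, Fluidigm arrays) of MMP1 transcript, normalized against three housekeeping genes and fitted in both directions relative to 0.5% DMSO vehicle. Human HepaRG cultures received duplicate 48 h exposures across 8 points, highest 100 uM with half-log steps.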

[6] = system: Thyroperoxidase (TPO), gene 54314; assay: CCTE_Simmons_AUR_rTPO: CCTE's Amplex UltraRed Assay for Thyroperoxidase (TPO) Inhibition, Simmons Lab (AID 2283662);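 on AC50: potency for loss of signal meaning inhibition of peroxidase activity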
Method in brief: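 Rat thyroid microsomal TPO + 25 uM AUR in 200 mM K phosphate; cpd 5 nM–87.5 uM [final], 8 conc, 0.5% DMSO; 300 uM H2O2 starts rxn; 37C dark 30 min; endpoint FI 544/590 nm; n=3.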

[7] = CCTE_Simmons_CellTiterGLO_HEK293T: Viability Assessment in CCTE's Assays for Thyroperoxidase (TPO) Inhibition, Simmons Lab (AID 2283665);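 on AC50: cells exposed to compound for 24 h before readout; actives reduce ATP signal below DMSO vehicle meaning cytotoxicity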
Method in brief: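 Luminescent ATP readout (CellTiter-Glo, 20 min at room temperature) after 24 hr exposure of HEK293T cells to 5 nM–87.5 uM final compound; signal loss relative to DMSO vehicle indicated cytotoxicity; dichlone titrated as positive control.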

[8] = Tanguay_ZF_120hpf_TR_legacy: (Legacy) Oregon State University Tanguay Lab 120 Hour Post-fertilization zebrafish Assay for Touch Response (AID 2283667)
Method in brief: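 Readout is presence or absence of touch response in 120 hpf zebrafish larvae, assessed by brightfield observation after continuous static exposure at 28C. Final vehicle was 0.64% (vol/vol) DMSO.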

[9] = read-out: Cytochrome P450 (CYP24A1_1), CYP24A1 (gene 1591); assay: LTEA_HepaRG_CYP24A1_1: Life Technologies and Expression Analysis (LTEA) Assay for Cytochrome P450 (CYP24A1_1) using HepaRG (AID 2283671; active means hit-call score of the fitted dose curve at least 0.9, where 1 is the maximum; inactive means score below 0.9); details: mRNA level, 48 h; actives raise or lower the signal
Method in brief: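 Cultures of human HepaRG were treated in duplicate for 48 h (0.5% DMSO vehicle, highest dose 100 uM). CYP24A1 mRNA by qRT-PCR, normalized to ACTB, GAPDH, POLR2A.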

[10] = CCTE_Padilla_ZF_144hpf_TERATOSCORE: (Legacy) CCTE's 144 Hour Post-fertilization zebrafish Assay Teratoscore, Padilla Lab (AID 2283679; active means hit-call score of the fitted dose curve at least 0.9, where 1 is the maximum; inactive means score below 0.9;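 on AC50: zebrafish embryos with chorions exposed by immersion from 6-8 hpf to 5 dpf with daily renewal; teratogenicity score from eye scoring of death hatching and malformations at 144 hpf; higher score means more developmental defects relative to DMSO baseline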)
Method in brief: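 Larvae scored by eye at 144 hpf for death, hatching and malformations after a day in clean Hanks'. Before that, daily-renewed exposure at 80 uM (0.4% DMSO, 26C) from roughly 6-8 hpf through 5 dpf, 4 embryos per chemical.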

[11] = STM_H9_OrnithineISnorm_perc: Stemina devTOX quickPredict H9 human embryonic stem cell (hESC)-based Assay for Ornithine (ORN) Metabolite Biomarker, Normalized (AID 2283712; active means hit-call score of the fitted dose curve at least 0.9, where 1 is the maximum; inactive means score below 0.9;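 further: ornithine released into spent medium during last day measured by mass spectrometry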)
Method in brief: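 UPLC-HRMS readout: endogenous ornithine EIC area / 13C-ORN internal standard, then % of 0.1% DMSO median. H9 hESCs (pluripotent), 72h exposure, re-dosed with fresh media q24h; last 24-h spent media, deproteinized in 40% acetonitrile.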

[12] = STM_H9_CystineISnorm_perc: Stemina devTOX quickPredict H9 human embryonic stem cell (hESC)-based Assay for Cystine (CYSS) Metabolite Biomarker, Normalized (AID 2283713; active means hit-call score of the fitted dose curve at least 0.9, where 1 is the maximum; inactive means score below 0.9)
Method in brief: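 UPLC-HRMS read-out: endogenous cystine peak area in spent medium, normalized to isotope-labeled internal standard and to median of 0.1% DMSO controls. Pluripotent H9 cells, 72h exposure, daily medium/compound replenishment; medium from last 24h sampled.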

[13] = STM_H9_OrnCyssISnorm_ratio: Stemina devTOX quickPredict H9 human embryonic stem cell (hESC)-based Assay for Ornithine (ORN):Cystine (CYSS) Ratio (AID 2283714)
Method in brief: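 H9 hESC, 72h, q24h re-dose; last-day media → acetonitrile deproteinization → UPLC-HRMS. ORN:CYSS ratio from isotope-normalized EIC areas, vs 0.1% DMSO; MTX references on each plate.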

[14] = CEETOX_H295R_MTT_cell_viability: Viability Assessment in the CeeTox HT-H295R MTT Assay (AID 2283718; active means hit-call score of the fitted dose curve at least 0.9, where 1 is the maximum; inactive means score below 0.9;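 on AC50: curve fitted both ways so AC50 may mark viability loss or gain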)
Method in brief: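 H295R cells prestimulated 48 h with 10 uM forskolin, then exposed 48 h to test chemical (0.1% DMSO final). Viability by MTT (0.5 mg/ml, 4 h, 37 C), absorbance 570/650 nm; percent change versus DMSO, bidirectional fit.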

[15] = Tanguay_ZF_120hpf_ActivityScore_legacy: (Legacy) Oregon State University Tanguay Lab 120 Hour Post-fertilization zebrafish Assay Score for Activity (AID 2283742);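 on AC50: dechorionated Tropical 5D wild-type zebrafish embryos held singly per well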
Method in brief: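 In this whole-embryo screen, dechorionated zebrafish were exposed from 6 hpf until 120 hpf at 28C under a 0.64% DMSO vehicle. Developmental malformations and death were recorded by brightfield microscopy as binary endpoints.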

[16] = ArunA_CellTiter_hNC: Viability Assessment in the ArunA Biomedical's Oris Neural Crest (hNC) Cell Migration Assay (AID 2283752)
Method in brief: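 hNC cells (H9 ESC-derived), 60,000/well, Matrigel, LIF + bFGF medium; 16 h 37C attachment; 72 h compound in test medium; CellTiter Aqueous One read-out; loss-of-signal vs DMSO baseline.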

[17] = ArunA_Migration_hNP: ArunA Biomedical's Oris Neuroprogenitor (hNP) Cell Migration Assay (AID 2283754)
Method in brief: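 Readout is calcein-AM fluorescence (ex494/em517) of cells migrating into the detection zone, relative to DMSO. hNP1 cells (H9-derived) grown on Matrigel behind stoppers 16 h, then stoppers pulled and chemical applied 72 h; cytochalasin D as control.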

[18] = ArunA_Migration_hNC: ArunA Biomedical's Oris Neural Crest (hNC) Cell Migration Assay (AID 2283755)
Method in brief: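 Calcein-AM fluorescence (ex494 nm/em 517 nm) in the stopper-defined detection zone quantifies migration of hNC cells after 72 h chemical exposure; 60,000 cells/well plated on Matrigel with LIF and bFGF, 16 h pre-incubation. DMSO baseline.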

[19] = system: Thyroperoxidase (TPO), gene 445522; assay: CCTE_Simmons_GUA_TPO: CCTE's Guaiacol Assay for Thyroperoxidase (TPO) Inhibition, Simmons Lab (AID 2283750)
Method in brief: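 Porcine thyroid microsomes (25 ug) in 200mM potassium phosphate, preincubated 30 s at 37C with compound (8 concentrations, 5 nM–87.5 uM) and 35mM guaiacol; 1mM H2O2 starts reaction. Absorbance change at 450nm over first 80 s; loss of signal versus DMSO, three replicates.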

[20] = ArunA_CellTiter_hNP: Viability Assessment in the ArunA Biomedical's Oris Neural Crest (hNC) Cell Migration Assay (AID 2283753)
Method in brief: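 Viability read with CellTiter 96 Aqueous One after 72 h chemical exposure of human hNP1 neuroprogenitors, which were plated on Matrigel in LIF/bFGF medium 16 h beforehand. Endpoint fitted in positive direction relative to DMSO.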

Measured: AC50

Oc1ccc2ccccc2c1N=Nc1ccccc1
active: [1] 51.7 µM | [4] 4.88 µM | [7] 17 µM | [8] 25.4 µM | [10] 5.21 µM | [15] 0.0559 µM
not listed: [19] | [20]
inactive: all other assays above

Cc1oc(-c2ccccc2)nc1CCOc1cccc2c1ccn2CCC(=O)O
inactive: [1] | [2] | [3] | [7] | [8] | [11] | [14]
active: [6] 28.8 µM | [10] 16.1 µM | [12] 0.0105 µM

COc1cc(S(=O)(=O)O)c(C)cc1N=Nc1c(O)ccc2cc(S(=O)(=O)O)ccc12
active: [6] 23.3 µM | [7] 13.4 µM
inactive: [1] | [2] | [3] | [8] | [15]

Cc1ccccc1Cl
inactive: [1] | [2] | [3] | [8]

CCOc1ccc2c(c1)C(C)=CC(C)(C)N2
active: [6] 1.48 µM | [7] 48.8 µM | [10] 57.7 µM | [19] 130 µM
inactive: [1] | [2] | [3] | [8] | [11] | [12] | [13] | [14] | [15]

O=c1c(O)c(-c2ccc(O)c(O)c2)oc2cc(O)cc(O)c12
inactive: [1] | [2] | [3] | [8] | [10] | [11] | [12] | [16]
active: [6] 0.182 µM | [7] 27.1 µM | [20] 3.88 µM | [17] 3.08 µM | [18] 2.36 µM

CC1(C)CC(N=C=O)CC(C)(CN=C=O)C1 (configuration not stated)
active: [14] 22.3 µM
inactive: [1] | [2] | [3] | [8] | [10]

Cc1nc(C)nc(N2C[C@@H](C)N(c3ccnc([C@@H](C)O)n3)[C@@H](C)C2)n1
inactive: [1] | [2] | [3] | [8] | [14]
active: [10] 30.3 µM

O=c1[nH]cc(F)c(=O)[nH]1
inactive: [1] | [2] | [3] | [8]
active: [11] 4.61 µM | [12] 2.71 µM | [13] 3 µM

CCOC(=O)CCC(=O)OCC
inactive: [1] | [2] | [3] | [15]

CC(C)(C)c1cc(O)c(C(C)(C)C)cc1O
active: [6] 3.58 µM | [7] 27.5 µM | [8] 34.6 µM | [10] 1.19 µM
inactive: [1] | [2]

CCCCc1ccc2c(n1)[C@@H](c1ccc(OC)cc1C[C@H](C)C(=O)O)[C@H](C(=O)O)[C@H]2c1ccc2c(c1)OCO2
inactive: [1] | [2] | [3] | [11] | [12] | [16] | [20] | [17] | [18]

Cc1cccc(Nc2cc(Cl)nc(SCC(=O)O)n2)c1C
inactive: [1] | [2] | [3] | [8] | [11] | [14] | [15]
active: [12] 53.6 µM

CCCCCCCC=O
inactive: [1] | [2] | [3] | [8] | [15]

Cc1nc(-c2ccc3c(c2)CCN(CCC2CCC(NC(=O)/C=C/c4ccc(F)cc4)CC2)CC3)no1 (configuration not stated)
inactive: [1] | [2] | [3] | [8] | [11] | [12] | [14] | [15]

CCOC(=O)C(C)(C)Oc1ccc(Cl)cc1
active: [2] 65.3 µM | [10] 2.86 µM | [15] 37.7 µM
inactive: [1] | [3] | [8]

Oc1ccc2c(c1)OC[C@@H](N1CCC(O)(c3ccc(F)cc3)CC1)[C@H]2O
inactive: [1] | [2] | [3] | [8] | [14]
active: [10] 1.46 µM

CCCCCCCCCCCC(=O)OC
inactive: [1] | [2] | [3] | [8] | [15]

CCCCCCCCCCCCCCCC
inactive: [1] | [2] | [3] | [8] | [15]

CCCCCC(=O)O
inactive: [1] | [2] | [3] | [8] | [15]

COc1ccc(C)cc1N
inactive: [1] | [2] | [7] | [8] | [14] | [15]
active: [6] 1.23 µM

CCCCCCC(=O)OCC
inactive: [1] | [2] | [3] | [15]

NCC1(Cc2noc(=O)[nH]2)CCCCC1
inactive: [1] | [2] | [3] | [8] | [15]

Nc1ccc2c(c1)C(=O)c1ccccc1C2=O
inactive: [1] | [2] | [3] | [14]

C=CCc1ccc(O)c(OC)c1
inactive: [1] | [2] | [7] | [8] | [14]
active: [6] 6.16 µM

COCCOC[C@H](CC1(C(=O)NC2CCC(C(=O)O)CC2)CCCC1)C(=O)Oc1ccc2c(c1)CCC2 (some centres not stated)
inactive: [1] | [2] | [3] | [8] | [15]
